Compound activity: PubChem BioAssay, National Center for Advancing Translational Sciences (NCATS)
MCF10A rerep: induces DNA re-replication in MCF 10a normal breast cells | 2.9% of 350,000 active | Potency, µM (doses to about 46.1 µM), actives largely listed as activators | MCF 10A DNA re-replication, Hoechst nuclear intensity, 48 h; also: nearly all actives have a fitted effect of over 50% in size
RORgamma inh: blocks mouse ROR gamma transcriptional activity. Potency, µM (doses to about 53.6 µM), most hits filed as inhibitors. Drosophila S2 Gal4-RORgamma UAS-luciferase reporter, 20 h. 5.4% of 310,000 active; also: nearly all actives have a fitted effect of over 60% in size
Target sequence (P51450 whole entry, looked up, the tested form may be a part): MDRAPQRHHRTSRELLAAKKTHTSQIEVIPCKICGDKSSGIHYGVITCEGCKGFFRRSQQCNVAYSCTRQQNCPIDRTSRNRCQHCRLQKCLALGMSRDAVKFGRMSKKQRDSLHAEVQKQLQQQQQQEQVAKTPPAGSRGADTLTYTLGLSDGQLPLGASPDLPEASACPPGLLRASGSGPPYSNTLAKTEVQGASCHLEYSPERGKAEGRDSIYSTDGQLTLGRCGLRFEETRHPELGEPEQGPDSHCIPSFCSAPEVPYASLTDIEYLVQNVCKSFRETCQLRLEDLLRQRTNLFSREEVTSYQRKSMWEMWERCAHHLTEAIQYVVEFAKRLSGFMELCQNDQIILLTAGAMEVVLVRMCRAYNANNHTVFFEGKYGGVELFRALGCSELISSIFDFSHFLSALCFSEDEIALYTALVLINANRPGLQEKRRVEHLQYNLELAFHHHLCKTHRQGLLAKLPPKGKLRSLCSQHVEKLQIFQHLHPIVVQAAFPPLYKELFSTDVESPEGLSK
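Stable Schneider cell line, Gal4 DNA-binding domain fused to ROR gamma, UAS-luciferase. Cmpd 1 hr RT → CuSO4 700 uM final → 20 hr RT → luciferase reagent 10 min → luminescence.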
VP16 counter: counter-screen for ROR gamma inhibitors: Gal4-VP16 reporter; Potency, µM (top dose mostly 53.6 µM), usual class: inhibitors; 3.5% of 310,000 active; Drosophila S2 Gal4-VP16 UAS-luciferase, luminescence, 20 h;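 also: Gal4-VP16 expression switched on by copper sulfate through the metallothionein promoter; nearly all actives have a fitted effect of over 50% in size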
KB-V1 MDR tox: kills drug-selected multidrug resistant KB-V1 cells; 3.4% of 400,000 active; KB-V1 MDR cells viability, CellTiter-Glo, 72 h; Potency, µM (series often up to 46.1 µM), hits mostly cytotoxic; AID 1347076; also: nearly all actives have a fitted effect of over 60% in size
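Cytotoxicity via CellTiter-Glo luminescence after 72 h compound exposure at 37 degrees C. Cells: drug-selected KB-V1 line, DMEM phenol-red free plus 10% FBS. Compounds tested at multiple concentrations; normalized data fitted to concentration-effect curves.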
SW480 rereplic: induces DNA re-replication in SW480 colon adenocarcinoma cells | Potency, µM (titrated, usually from 46.1 µM), actives largely listed as activators | 1.8% of 340,000 active | SW480 DNA re-replication, Hoechst DNA content imaging, 48 h; also: nearly all actives have a fitted effect of over 55% in size
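Cells (250 per well) received 23 nL compound or DMSO by pin tool and were kept 48 hr at 37 C, 5% CO2. Nuclei were then stained with Hoechst for 40 min and scanned for DNA content.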
KB-3-1 tox: KB-3-1 parental cell cytotoxicity; 1.4% of 400,000 active; AID 1347075; Potency, µM (doses to about 46.1 µM), most hits filed as cytotoxic; KB-3-1 viability, CellTiter-Glo ATP luminescence, 72 h; also: nearly all actives have a fitted effect of over 60% in size
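Using CellTiter-Glo luminescence, growth of non-resistant KB-3-1 adenocarcinoma cells is assessed 72 h after pin-tool compound addition at 37 °C. Normalized responses across the concentration series yield fitted curves.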
Large screens that a line does not name were inactive; ! = not confirmed by another sample. Sampled rows, rich in hits. Any-hit rate of the full collection: about 10%. Calls follow the shape of the dose curve; as a rule, active = well fitted curve in the direction sought with a large enough effect; inconclusive = small, poorly fitted or top-dose-only effect, or another doubt; inactive = no such curve, though single readings can be large; an effect the other way counts as inactive or inconclusive.

O=C(C1=C[C@H](c2csc3ccccc23)C[C@H](OCc2ccc(CO)cc2)O1)N1CCN(Cc2ccc3c(c2)OCO3)CC1	MCF10A rerep 23µM
Cc1nn(C)c2c1c(-c1ccccc1)cc(=O)n2C(C)C(=O)NCCc1ccc(Cl)cc1 (centres undefined)	none (no result: MCF10A rerep, RORgamma inh, VP16 counter, SW480 rereplic)
NC(=O)c1c(NC(=O)C2CCCO2)sc2c1CCCC2 (centres undefined)	KB-V1 MDR tox 15µM!
CCOc1ccccc1CNC(=O)C1CCCN(c2nnc(C)c3c(C)n(-c4ccccc4)nc23)C1 (centres undefined)	MCF10A rerep 15µM, RORgamma inh inconclusive, VP16 counter inconclusive, KB-V1 MDR tox inconclusive, SW480 rereplic inconclusive, KB-3-1 tox inconclusive
C[C@@H]1CN([C@H](C)CO)C(=O)CCCn2nncc2CO[C@H]1CN(C)C(=O)Nc1ccc(N2CCN(C)CC2)cc1	none (no result: MCF10A rerep, RORgamma inh, VP16 counter, SW480 rereplic)
CCCn1c(=O)c(C(=O)Nc2cccc(C)c2)c(O)c2ccccc21	RORgamma inh inconclusive, VP16 counter 13µM
CCN(CC)CCOc1ccc(C(O)(Cc2ccc(Cl)cc2)c2ccc(C)cc2)cc1 (centres undefined)	MCF10A rerep 9.4µM, RORgamma inh inconclusive, VP16 counter inconclusive, SW480 rereplic inconclusive (no result: KB-V1 MDR tox, KB-3-1 tox)
CSCCC(NS(=O)(=O)c1ccccc1F)C(=O)N1CCCCCC1 (centres undefined)	none
COc1cccc(-n2nnnc2SCC(=O)Nc2nc3c(s2)CCCC3)c1	MCF10A rerep inconclusive, RORgamma inh 3.16µM, VP16 counter 8.91µM
CCOC(=O)c1c(C)[nH]c(C)c1C(=O)CSc1nc2ccccc2c(=O)n1-c1ccc(C)cc1	none
Cc1ccc(-c2csc(NC(=O)CSc3nnc4c(n3)[nH]c3ccccc34)n2)cc1	MCF10A rerep 16.4µM, RORgamma inh inconclusive, KB-V1 MDR tox inconclusive, SW480 rereplic inconclusive, KB-3-1 tox inconclusive
Cc1c(Cl)c(-c2n[nH]c(=S)n2-c2ccc(F)cc2)nn1C	RORgamma inh 12.6µM
COc1cccc(C2=NOC(C(=O)Nc3cccnc3Cl)C2)c1OC (centres undefined)	none
CCn1c(=O)c(C(=O)Nc2ccc(C(C)=O)cc2)nc2ccccc21	none (no result: MCF10A rerep, RORgamma inh, VP16 counter, SW480 rereplic)
COc1ccc(S(=O)(=O)N2CCOCC2)cc1NC(=O)Cc1ccc(Cl)c(Cl)c1	RORgamma inh inconclusive
Cc1onc(-c2ccccc2)c1C(=O)Nc1nnc(N2CCCCCC2)s1	RORgamma inh inconclusive, VP16 counter 0.35µM
CC(O)CNc1nc2c(c(=O)n(C)c(=O)n2C)n1Cc1cccc(C(F)(F)F)c1 (centres undefined)	none
CCOc1ccccc1-n1c(CN2CCN(C(=O)c3ccco3)CC2)nc2ccccc2c1=O	MCF10A rerep 3.7µM, KB-V1 MDR tox inconclusive
S=c1[nH]nc(COc2ccccc2)n1/N=C/c1ccc(Cl)c(Cl)c1	MCF10A rerep inconclusive, RORgamma inh inconclusive
CCNC(=S)N/N=C/c1ccc(F)cc1	RORgamma inh 2.24µM, VP16 counter 7.94µM (no result: MCF10A rerep, KB-V1 MDR tox, SW480 rereplic, KB-3-1 tox)
C=CCn1c(CCc2cc(C(C)(C)C)c(O)c(C(C)(C)C)c2)n[nH]c1=S	MCF10A rerep inconclusive, RORgamma inh 2.5µM, VP16 counter 7.9µM, KB-V1 MDR tox inconclusive
Cc1cc(C)nc(Nc2ccc(O)cc2)n1	none
COc1ccc(-n2nnnc2S(=O)(=O)CC(=O)N2CCCCC2)cc1	MCF10A rerep 7.31µM, RORgamma inh 2.82µM, VP16 counter 4.47µM, KB-V1 MDR tox inconclusive, KB-3-1 tox 20.6µM
CCCCC/C=C\C\C=C/C=C/C=C/[C@@H](SCC(N)C(=O)O)[C@@H](O)CCCC(=O)O (some centres undefined)	none (no result: MCF10A rerep, KB-V1 MDR tox, SW480 rereplic, KB-3-1 tox)
COCCN1C=C(C(=O)OC)C(c2cc3c(cc2Br)OCO3)C(C(=O)OC)=C1	none
CCOC(=O)/C(=C\c1ccc(N2CCC(c3ccccc3)=N2)cc1)C(C)=O	MCF10A rerep 1.46µM, SW480 rereplic 1.46µM (no result: RORgamma inh, VP16 counter, KB-V1 MDR tox, KB-3-1 tox)
O=C(Nc1cccc(C(F)(F)F)c1)c1cc(-c2ccco2)on1	none
COc1ccc(N2C(=O)CC(N3CCCCC3)C2=O)cc1 (centres undefined)	VP16 counter inconclusive
